Compound activity deposited in PubChem BioAssay by National Center for Advancing Translational Sciences (NCATS).
Shown is part of a subset that was picked to be rich in hits.
BLM inh = blocks DNA unwinding by human BLM helicase. P54132. recombinant BLM DNA unwinding, fluorescence dequenching. Potency, µM (series often up to 56.1 µM), without a hit: top-dose activity change, negative = inhibition, hits mostly inhibitors. actives 0.2% (n = 350,000);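 further: plate controls were vehicle for no effect and no enzyme for full effect; nearly all actives have a fitted effect of over 35% in size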
GoLoco inh red = inhibitors of human Gai1-RGS12 GoLoco interaction (red fluorophore); Gai1:RGS12 GoLoco peptide FP, rhodamine, 10 min; Potency, µM (series often up to 61.6 µM), for the others: at the top dose activity, negative = inhibition, hits mostly inhibitors; actives 0.44% (n = 230,000); AID 880; active means well fitted inhibition curve with a large enough effect, not every such curve was filed as active; inactive means no such curve, though single readings can be large or run the other way; further: nearly all actives have a fitted effect of over 30% in size
Target sequence (P63096 whole entry, looked up): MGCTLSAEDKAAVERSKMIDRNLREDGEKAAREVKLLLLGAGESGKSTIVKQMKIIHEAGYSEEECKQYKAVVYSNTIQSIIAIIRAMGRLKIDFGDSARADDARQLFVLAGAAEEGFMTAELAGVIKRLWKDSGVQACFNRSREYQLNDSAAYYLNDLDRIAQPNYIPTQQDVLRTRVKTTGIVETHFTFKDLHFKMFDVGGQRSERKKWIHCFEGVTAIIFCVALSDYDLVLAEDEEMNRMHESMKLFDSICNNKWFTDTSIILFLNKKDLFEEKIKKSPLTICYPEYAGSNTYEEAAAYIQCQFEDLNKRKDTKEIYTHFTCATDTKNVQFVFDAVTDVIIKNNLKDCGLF
APE1 inh = inhibitors of human APE1 endonuclease. Potency, µM (doses to about 65.8 µM), inactives show top-dose activity change, negative = inhibition, actives largely listed as inhibitors. P27695. AID 2517. recombinant APE1, TAMRA/BHQ-2 abasic DNA cleavage fluorescence. actives 0.35% (n = 350,000);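 further: plate controls were vehicle for no effect and reference inhibitor for full effect; nearly all actives have a fitted effect of over 55% in size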
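Enzyme (0.75 nM final) and test compound are incubated 15 min at room temperature before adding 50 nM quenched THF abasic-site duplex. Cleavage dequenches TAMRA, followed at 525/598 nm over three reads one minute apart.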
RECQ1 inh = blocks DNA unwinding by human RECQ1 | P46063 | RECQ1 DNA unwinding, red fluorescence kinetic read | Potency, µM (highest dose often 57.3 µM), without a hit: at the top dose activity, negative = inhibition, most hits filed as inhibitors | actives 0.54% (n = 240,000) | AID 2549;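 further: plate controls were vehicle for no effect and no enzyme for full effect; nearly all actives have a fitted effect of over 30% in size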
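50 nM RECQ1T1 preincubated 15 min with compound in Tris pH 8.0 buffer with MgCl2, DTT, Tween-20 and 2.5 ug/ml poly(dI-dC); started with 200 nM TAMRA/BHQ-2 forked duplex and 2 mM ATP. Unwinding read as fluorescence (525/598 nm), two reads 2 h apart.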
L3MBTL1 block = inhibitors of human L3MBTL1; actives 0.66% (n = 230,000); Q9Y468; Potency, µM (series often up to 57.1 µM), inactives show at the highest dose activity, negative = inhibition, actives largely listed as inhibitors; AlphaScreen L3MBTL1–H3K9me1 peptide binding; further: nearly all actives have a fitted effect of over 60% in size
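L3MBTL1 50 nM + b-AHA-H3(1-15)K9me1 75 nM, 30 min RT; compound added, 30 min RT; streptavidin donor/Ni-chelate acceptor beads 10 ug/mL each final, 30 min RT dark; AlphaScreen read.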
JMJD2E inh = blocks human JMJD2E demethylase activity; Potency, µM (top dose mostly 57.1 µM), without a hit: at the top dose activity change, negative = inhibition, hits mostly inhibitors; JMJD2E catalytic domain, FDH-coupled NADH fluorescence (FDH is formaldehyde dehydrogenase); actives 1.6% (n = 230,000); active means well fitted inhibition curve with a large enough effect, not every such curve was filed as active; inconclusive means small, poorly fitted or top-dose-only effect, or another doubt; inactive means no such curve, though single readings can be large or run the other way;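 further: 0% = wells with enzyme and -100% = buffer wells without enzyme; nearly all actives have a fitted effect of over 50% in size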
Target sequence (B2RXH2 1-337 limits assumed): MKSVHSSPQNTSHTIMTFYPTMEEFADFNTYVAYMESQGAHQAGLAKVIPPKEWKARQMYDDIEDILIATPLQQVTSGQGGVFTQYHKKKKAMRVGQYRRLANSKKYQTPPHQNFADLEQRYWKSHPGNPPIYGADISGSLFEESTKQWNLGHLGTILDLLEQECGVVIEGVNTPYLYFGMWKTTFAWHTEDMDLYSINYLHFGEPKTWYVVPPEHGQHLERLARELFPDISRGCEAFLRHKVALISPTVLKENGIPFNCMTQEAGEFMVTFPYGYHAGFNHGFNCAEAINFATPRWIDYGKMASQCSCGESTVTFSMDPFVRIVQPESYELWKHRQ
* = called active by the depositor; i = inactive; ? = inconclusive; . = no result shown; ! = not confirmed by another sample; [ ] = another dose, or the depositor's remark. Unless noted, the call rests on the fitted dose curve; in most records, active means well fitted curve in the direction sought with a large enough effect; inconclusive means small, poorly fitted or top-dose-only effect, or another doubt; inactive means no such curve, though single readings can be large; an effect the other way counts as inactive or inconclusive. Unless noted, on the % scale 0 is the no-effect control and ±100 the full control effect; potency means the concentration at half of the fitted maximal effect.

SMILES	BLM inh	GoLoco inh red	APE1 inh	RECQ1 inh	L3MBTL1 block	JMJD2E inh
O=CN/C=C/c1cc(O)ccc1O	-27.0%	-21.3%	10µM*	-25.4%	15.8µM*	?
CCCCCN1C(C(=O)c2ccccc2)=C(NC(=O)c2ccc(OC)c(OC)c2)c2ccccc2S1(=O)=O	-9.4%	.	.	.	.	.
CC(C1CCCC(=O)C1)[N+](=O)[O-] (stereo not drawn)	-2.2%	3.6%	-0.3%	-2.0%	.	9.9%
COC(=O)C1=C(C(=O)OC)[C@@H]2Nc3ccccc3[C@@]23C[C@@H](C(=O)OC)N(S(=O)(=O)c2ccc(C(F)(F)F)cc2)C3=N1	-3.4%[12.4 µM]	2.7%[14.2 µM]	-6.0%[12.4 µM]	-9.5%[11.5 µM]	.	5.3%[11.4 µM]
C[N+](C)(C)CCCCCC[N+](C)(C)C	-5.5%	7.8%	1.4%	1.2%	.	5.9%
C=CCN=c1scc(C)n1/N=C/c1ccc(O)c(O)c1	-4.1%	-23.0%	?	-14.8%	-11.7%	15.8µM*
COc1ccc(OC)c(NC(=O)c2ccc(-c3nc(CSc4ccccc4)c(C)o3)cc2)c1	-6.7%	.	.	.	.	.
COc1ccc(N2CSC3=C(C#N)C(c4cc(OC)ccc4OC)CC(=O)N3C2)c(OC)c1 (stereo not drawn)	-10.3%	-13.4%	-3.5%	?	-16.3%	-21.7%
Nc1nc(Sc2ccc([N+](=O)[O-])c3nonc23)c2[nH]cnc2n1	.	1.58µM*	.	.	.	.
Nc1ncnc2c1c(I)cn2C1OC(CO)C(O)C1O (stereo not drawn)	4.7%	25.1µM*!	-2.7%	?	.	0.5%
COc1ccc([C@H]2CC(=O)c3c(O)cc(O)cc3O2)cc1O	-10.6%	2.2%	-2.9%	-8.4%	4.8%	-6.1%
N#Cc1c(-c2cccs2)nc(SCc2ccc(Cl)cc2)[nH]c1=O	28.2µM*	9.5%	-14.9%	20.1%	?	-4.1%
OC(COC1CCCCC1)CN1CCN(c2ccccc2)CC1 (stereo not drawn)	3.1%	-8.8%	-3.9%	0.3%	0.8%	1.3%
O=C(Cc1ccccc1)N/N=C/c1cc(Br)cc(Cl)c1O	-4.3%	18.8%	-0.2%	i	17.4%	6.31µM*
CNc1ccc(Br)cc(C(=O)/C=C/c2cc(OC)ccc2OC)c1=O	-14.4%	32.0%	-6.2%	-1.0%	14.1µM*	?
Cn1nnnc1SCCCNCc1ccccc1OCc1ccccc1Cl	2.4%	.	.	.	.	.
O=C(Cn1cnc([N+](=O)[O-])n1)N/N=C/c1ccccc1O	1.2%	-0.6%	0.7%	-7.7%	?	25.1µM*
COC(=O)CCC(=O)OC1(C)C(=O)C=C2C=C(C3CC3)N(Cc3ccc4c(c3)OCO4)C=C2C1=O (stereo not drawn)	-4.3%[12.4 µM]	7.9%[14.2 µM]	-2.4%[12.4 µM]	2.6%[11.5 µM]	.	15.8µM*!
CCOC(=O)C1=C(O)/C(=C\c2cccs2)N=C1C	-5.3%	3.9%	-2.3%	-4.4%	16.2%	-10.7%
CC(C)C(=O)OCC(=O)[C@@]12OC(C3CCCCC3)O[C@@H]1CC1C3CCC4=CC(=O)C=C[C@]4(C)C3[C@@H](O)C[C@@]12C (stereo partly drawn)	-9.5%	.	.	.	.	.
Cc1ccc(-c2ccc(CCC(=O)O)n2C(C)C)cc1	4.1%	-9.9%	-1.9%	-8.4%	.	?
O=[N+]([O-])c1cc2oc3c(c2c(C=NCc2ccncc2)c1O)CCCC3	?	5.2%	-8.7%	-18.8%	?	28.2µM*
CNc1ccccc1	.	-0.2%	-3.6%	15.7%	-3.6%	.
CCOc1ccc(C(=O)N/N=C/c2cc(Cl)ccc2[N+](=O)[O-])cc1	11.2µM*	11.0%	5.3%	-2.0%	0.5%	-2.5%
Clc1ccc(-n2nnc(-c3nccs3)n2)cc1Cl	-4.5%	5.5%	1.9%	-0.1%	13.1%	12.6µM*
SMILES	BLM inh	GoLoco inh red	APE1 inh	RECQ1 inh	L3MBTL1 block	JMJD2E inh
CCOC(=O)c1ccccc1NC(=O)CN1CCCN(Cc2cc(C)ccc2C)S1(=O)=O	-6.0%	.	.	.	.	.
CCn1nc(C(=O)Nc2nc3ccccc3[nH]2)c2ccccc2c1=O	5.6%	-2.5%	-1.9%	-0.2%	-9.5%	1.1%
Oc1[nH]c2ccc(Br)cc2c1N=NC(=S)N1CCOCC1	-4.1%	3.2%	0.7%	6.2%	?	?
CCCCSCCCNC(=O)c1cc(-c2cccnc2)nc2ccc(S(=O)(=O)N3CCC(C)CC3)cc12	0.1%	.	.	.	.	.
COc1ccc(CCN2C(=O)/C(=C\c3ccco3)SC2=S)cc1OC	-26.7%	57.6%	18.4%	-7.8%	17.8µM*	-12.8%
Cc1ccc(NC(=O)c2oc3ccccc3c2NC(=O)C2CCCCC2)cc1	-7.7%	.	.	.	.	.
O=c1c2ccccc2sn1-c1ccccc1	-0.6%	17.8µM*	-4.8%	-4.6%	.	25.1µM*
COc1ccc(/C=C2\SC(c3ccc(C)cc3)=NC2=O)cc1OC	-4.2%	103.3%	-5.4%	i	10.6%	-17.8%
Cc1ccc(NC(=O)c2c3c(nc4ccccc24)CCC3)cc1	-0.5%	102.5%	-3.9%	-3.7%	-22.3%	-3.0%
NC(=Nc1ccc(N)cc1)C(N)=Nc1ccc(N)cc1	-0.7%	4.4%	-0.3%	i	31.6µM*	?
O=C(O)c1ccc(N/N=C/C=C/c2ccc([N+](=O)[O-])o2)cc1	-23.4%	.	10.6µM*	.	.	.
N#CC(Cc1ccc(O)c(O)c1)C(=O)N1CCc2ccccc21 (stereo not drawn)	.	9.4%	6.9%	-3.8%	.	20µM*
Cc1ccc([N+](=O)[O-])c(N)c1	.	10.2%	0.3%	5.2%	.	.
O=C(O)c1cc(=O)c2cc(Cl)ccc2[nH]1	-1.2%	.	-0.2%	-9.4%	.	.
COc1ccc(-c2ccc3nnc(-c4ccccc4OC)n3n2)cc1OC	.	.	54.4%	.	.	.
N#Cc1c(-c2ccc(C(F)(F)F)cc2)no[n+]1[O-]	.	.	-2.0%	.	.	.
O=c1c2ccccc2sn1-c1nccs1	-3.2%	15.8µM*	-3.9%	-5.4%	-0.1%	7.94µM*
CCOc1ccc(NC(=O)c2ccc(N)cc2)cc1	3.2%	8.3%	-2.9%	-0.1%	17.9%	5.9%
CCNc1ccc(Br)cc(C(=O)/C=C/c2ccc(Cl)cc2Cl)c1=O	-23.0%	102.1%	0.8%	-12.5%	17.8µM*	-17.5%
O=C(N/N=C/c1cc(Cl)cc([N+](=O)[O-])c1O)c1ccccc1NS(=O)(=O)c1cccs1	-10.4%	76.5%	-0.1%	-1.0%	-0.5%	6.31µM*
